Test results reported in the supplement of paper PMC7156485.
Several values for one entry are separate records, joined by “and”; a condition that tells them apart may be missing. Identical values can stand only once. ± gives the standard deviation of the averaged measurements.

What was measured:
Details in all cases: concentration: 10 µM; 24 h
[1] = tested on: HCC1569; experiment: cell number relative to DMSO (% of DMSO); higher = more cells (less growth inhibition / toxicity)
Outline: (§1)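 Compounds were applied at 10 µM for 24 h at 37 °C, in triplicate, to HCC1569 and TDF cells. The cells were then fixed and stained for H1.0, and nuclei were counterstained with DAPI. Nuclear H1.0 intensity or cell number is reported relative to the plate control as a percent, taking the median of replicates. Smoothing for positional effects was applied to HCC1569 values only.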

[2] = tested on: TDF; experiment: as above
Outline: as §1

[3] = tested on: TDF; experiment: H1.0 immunofluorescence intensity relative to DMSO (% of DMSO); higher = stronger H1.0 induction, active = 120 or more
Outline: as §1

[4] = tested on: HCC1569; experiment: H1.0 immunofluorescence intensity relative to DMSO (% of DMSO); higher = stronger H1.0 induction, active = 140 or more
Outline: as §1
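Wherever H1.0 immunofluorescence intensity relative to DMSO is given: TDF is a line of transformed human dermal fibroblasts of mesenchymal origin.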
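Wherever cell number relative to DMSO is given: TDF denotes transformed human dermal fibroblasts of mesenchymal origin.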

| SMILES | cell number [1] | cell number [2] | H1.0 immunofluorescence intensity [3] | H1.0 immunofluorescence intensity [4] |
| --- | --- | --- | --- | --- |
| N#CC(=C(N)Sc1ccccc1N)C(C#N)=C(N)Sc1ccccc1N | 102 and 101 | 95.9 and 96.9 | 94 (inactive) and 88.9 (inactive) | 108 (inactive) and 98.1 (inactive) |
| CN(C)CCCC1(c2ccc(F)cc2)OCc2cc(C#N)ccc21 (centres undefined) [Citalopram] | 103 | 114 | 91.3 (inactive) | 100 (inactive) |
| CC1=CC(=O)c2ccccc2C1=O [Menadione] | 99.9 | 82.8 | 106 (inactive) | 91.9 (inactive) |
| CCCCCC=CCC=CCC=CCCCCC(=O)O [6(Z), 9(Z), 12(Z)-Octadecatrienoic Acid] | 101 | 93.2 | 91.1 (inactive) | 105 (inactive) |
| OC(Cn1cncn1)(Cn1cncn1)c1ccc(F)cc1F [Fluconazole] | 102 | 100 | 93.8 (inactive) | 106 (inactive) |
| C[N+]1(C)CCC(OC(=O)C(c2ccccc2)c2ccccc2)CC1.[I-] [4-DAMP methiodide] | 100 | 105 | 98.6 (inactive) | 101 (inactive) |
| CCC=CCC(O)C=CC=CCC=CCC=CCCCC(=O)O (centres undefined) | 105 | 102 | 98.8 (inactive) | 94.3 (inactive) |
| CN1C(CC(=O)c2ccccc2)CCCC1CC(O)c1ccccc1 (centres undefined) [Lobeline] | 103 | 102 | 94.9 (inactive) | 99.8 (inactive) |
| O=C1Nc2ccccc2C1=Cc1c(Cl)[nH]c2ccccc12 [Cdk1 Inhibitor] | 56.6 | 9.63 | 149 (active) | 143 (active) |
| C=CC1CN2CCC1CC2C(O)c1ccnc2ccc(OC)cc12.C=CC1CN2CCC1CC2C(O)c1ccnc2ccc(OC)cc12.O=S(=O)(O)O (centres undefined) [Quinine sulfate] | 102 | 97.8 | 92.8 (inactive) | 100 (inactive) |
| CN(C)CCCN1c2ccccc2Sc2ccc(Cl)cc21.Cl [Chlorpromazine.HCl] | 96.5 | 99.7 | 106 (inactive) | 113 (inactive) |
| OB1OCc2cc(F)ccc21 [5-fluoro-2,1-benzoxaborol-1(3H)-ol] | 104 | 104 | 95.6 (inactive) | 98.5 (inactive) |
| NC(=O)c1cc[n+](CC2=C(C(=O)[O-])N3C(=O)C(NC(=O)C(c4ccccc4)S(=O)(=O)[O-])C3SC2)cc1.[Na+] (centres undefined) [Cefsulodin sodium salt hydrate] | 99.1 | 104 | 94.6 (inactive) | 94.3 (inactive) |
| COc1ccccc1Oc1c(NS(=O)(=O)c2ccc(C(C)(C)C)cc2)nc(-c2ncccn2)nc1OCCO [Bosentan] | 99.5 | 98.2 | 98.9 (inactive) | 107 (inactive) |
| COc1cc2c3cc1Oc1c(OC)c(OC)cc4c1C(Cc1ccc(O)c(c1)Oc1ccc(cc1)CC3N(C)CC2)N(C)CC4.Cl.Cl (centres undefined) | 90.4 | 92.2 | 104 (inactive) | 109 (inactive) |
| O=[N+]([O-])c1ccc(-c2nc(-c3ccc(F)cc3)c(-c3ccncc3)[nH]2)cc1 | 89.9 | 101 | 84.2 (inactive) | 139 (inactive) |
| O=C(O)Cc1c[nH]c2ccccc12 [Indole-3-acetic acid] | 100 | 102 | 94.5 (inactive) | 84.8 (inactive) |
| O=c1[nH]c2ccccc2n1CCCN1CCN(C(c2ccccc2)c2ccccc2)CC1 [Oxatomide] | 98.3 ± 2.3 | 105 ± 7.4 | 90.8 (inactive) | 101 (inactive) |
| Cl.c1ccc(-n2c(C3=NCCN3)cc3ccccc32)cc1 | 98.8 | 92.4 | 105 (inactive) | 101 (inactive) |
| CCOc1cc(N2CCC(O)CC2)ccc1Nc1ncc2c(n1)N(C)c1ccccc1C(=O)N2C | 85.6 | 72.2 | 117 (inactive) | 169 (active) |
| CCCCCCCCCCCCCCCC(=O)NC(CN1CCOCC1)C(O)c1ccccc1 (racemic) | 103 | 94.8 | 97.6 (inactive) | 102 (inactive) |
| Cl.NC1C=CC=C(C(=O)O)C1 (centres undefined) [Gabaculine hydrochloride] | 103 | 108 | 102 (inactive) | 105 (inactive) |
| CCCCCCCCCCCCCCCCCCCCCCCC(=O)O [Tetracosanoic acid] | 99.5 | 104 | 98 (inactive) | 104 (inactive) |
| CC(N)=O [Acetamide] | 113 | 103 | 111 (inactive) | 106 (inactive) |
| CC1CCN=C(N)S1.Cl (racemic) | 98.5 | 103 | 108 (inactive) | 100 (inactive) |
| O=C(NCc1ccc2c(c1)OCO2)c1c(Cl)cccc1Cl [N-(1,3-benzodioxol-5-ylmethyl)-2,6-dichlorobenzamide] | 97.3 | 103 | 97 (inactive) | 105 (inactive) |

| SMILES | cell number [1] | cell number [2] | H1.0 immunofluorescence intensity [3] | H1.0 immunofluorescence intensity [4] |
| --- | --- | --- | --- | --- |
| CNC1(C)C2CCC(C2)C1(C)C.Cl (centres undefined) [Mecamylamine hydrochloride] | 106 | 108 | 94.1 (inactive) | 93.5 (inactive) |
| CCCNCC(O)COc1ccccc1C(=O)CCc1ccccc1 (centres undefined) [Propafenone] | 103 | 101 | 92.6 (inactive) | 103 (inactive) |
| C[C@H](c1ccc(F)cc1CCCC(=O)O)N(c1cc(F)ccc1F)S(=O)(=O)c1ccc(Cl)cc1 | 99.7 | 90.2 | 94.6 (inactive) | 111 (inactive) |
| CN(C(=O)CCCOc1ccc2[nH]c(=O)ccc2c1)C1CCCCC1 [Cilostamide] | 100.9 ± 0.88 | 109 ± 5 | 96.9 (inactive) | 98.1 (inactive) |
| NC(=O)c1ccc(N(C(N)=O)c2c(F)cccc2F)nc1-c1ccc(F)cc1F | 105 | 104 | 94.8 (inactive) | 90.2 (inactive) |
| CNc1nccc(-c2cccnc2Oc2cc(C(=O)Nc3cccc(C(F)(F)F)c3)ccc2C)n1 | 82.3 | 103 | 92.9 (inactive) | 102 (inactive) |
| COc1ccc(C=Cc2cc(O)cc(OC3OC(CO)C(O)C(O)C3O)c2)cc1O (centres undefined) [Rhapontin] | 99.2 | 104 | 96 (inactive) | 83.7 (inactive) |
| CCCn1c(=O)c2[nH]c(-c3ccc(OCC(=O)Nc4ccc(C#N)cc4)cc3)nc2n(CCC)c1=O | 105 | 114 | 96.6 (inactive) | 102 (inactive) |
| Cc1ccc(=O)n(-c2ccccc2)c1 [Pirfenidone] | 102 | 103 | 90.3 (inactive) | 92.5 (inactive) |
| CC(=O)C1=C(O)C=C2Oc3c(C(C)=O)c(O)c(C)c(O)c3C2(C)C1=O (single isomer, unassigned; (+)) [(+)-Usnic acid] | 100 | 109 | 96.7 (inactive) | 91.2 (inactive) |
| CCOC(=O)C1=C(C)NC(=S)NC1c1cccc(O)c1 (centres undefined) [Monastrol] | 99.8 | 112 | 100 (inactive) | 97.1 (inactive) |
| C=C1C(=O)OC2C1CCC(=C)C1CCC(=C)C12 (centres undefined) [Dehydrocostus lactone] | 83.9 | 64.3 | 110 (inactive) | 103 (inactive) |
| CCCCCC(O)C=CC1=C(CCCCCCC(=O)O)C(=O)CC1 (centres undefined) [Prostaglandin B1] | 101 ± 2.6 | 108.4 ± 0.5 | 97.7 (inactive) | 101 (inactive) |
| O=C(C=Cc1ccc(O)c(O)c1)OCCc1ccccc1 [Caffeic acid phenethyl ester] | 69.1 | 81 | 94.7 (inactive) | 108 (inactive) |
| COc1cc2nccc(Oc3ccc(NC(=O)Nc4ccc(F)cc4F)c(F)c3)c2cc1OC | 74.9 | 59.9 | 103 (inactive) | 108 (inactive) |
| CS(=O)(=O)O.N=C(N)SCCc1ccc(OCc2ccc([N+](=O)[O-])cc2)cc1 | 88.6 | 78.2 | 125 (active) | 158 (active) |
| CCCc1cc(=O)oc2c(C(=O)N3CCCc4ccccc43)c(OC)cc(OC)c12 | 55.5 | 46.1 | 108 (inactive) | 159 (active) |
| C[N+](C)(C)C(Cc1c[nH]c(=S)[nH]1)C(=O)[O-] [L-Ergothioneine] | 107 | 102 | 101 (inactive) | 100 (inactive) |
| CN(C)C1C(=O)C(C(N)=O)=C(O)C2(O)C(=O)C3=C(O)c4c(O)ccc(Cl)c4C(O)C3CC12.Cl (centres undefined) [Demeclocycline hydrochloride] | 96.2 | 96.5 | 99.7 (inactive) | 104 (inactive) |
| Cn1c(=O)c2c(ncn2CC2OCCO2)n(C)c1=O [Doxofylline] | 103 | 106 | 105 (inactive) | 104 (inactive) |
| O=C(CCNNC(=O)c1ccncc1)NCc1ccccc1 [Nialamide] | 102.5 ± 0.38 | 103 ± 2.9 | 92.2 (inactive) | 100 (inactive) |
| O=C(O)C=CC(=O)O.c1cnc(N2CCN(Cc3ccc4c(c3)OCO4)CC2)nc1 [Piribedil maleate] | 101 | 116 | 93.8 (inactive) | 79.7 (inactive) |
| CC=Cc1ccc(OC)cc1 [Anethole, trans-] | 96.1 | 81.4 | 107 (inactive) | 105 (inactive) |
| COc1cc(O)c(C(=O)C=Cc2ccccc2)c(OC)c1 [Flavokawain B] | 75.4 | 81.6 | 93.6 (inactive) | 124 (inactive) |
| CCCCCCCCCCCCCCCCCCCCC(=O)O [Heneicosanoic acid] | 102 | 95.5 | 98.5 (inactive) | 103 (inactive) |
